# S1P2 ag = agonists of human S1P2 receptor; O95136; S1P2-expressing cell line, agonist reporter read-out; activation, % at 4.5 µM; 97,000 compounds, 0.46% hits; AID 729; in the data active = activation above about 16%;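 note: 0% = vehicle low control and 100% = maximal reference agonist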
# Target sequence (O95136 whole entry, looked up): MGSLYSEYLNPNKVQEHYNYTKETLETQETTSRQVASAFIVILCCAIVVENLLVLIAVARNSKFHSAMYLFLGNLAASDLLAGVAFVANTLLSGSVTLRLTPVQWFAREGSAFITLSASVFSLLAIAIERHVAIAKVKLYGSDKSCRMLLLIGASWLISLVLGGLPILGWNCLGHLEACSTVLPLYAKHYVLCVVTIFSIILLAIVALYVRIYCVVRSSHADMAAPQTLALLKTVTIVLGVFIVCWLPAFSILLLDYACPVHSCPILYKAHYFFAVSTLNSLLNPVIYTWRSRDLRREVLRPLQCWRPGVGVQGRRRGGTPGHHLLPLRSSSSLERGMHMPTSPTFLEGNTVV
# GALR2 ag = GALR2 (human) receptor agonism; 140,000 compounds, 0.48% hits; O43603; GALR2-expressing cells, agonist activation read-out; activation, % (test concentration not listed); AID 803; in the data active = activation above about 5%, passing the limit was not always enough;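 note: 0% = vehicle buffer wells and 100% = reference agonist at full effect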
# GALR2 blocker = GALR2 (human) receptor antagonism | O43603 | GALR2-expressing cells, antagonist mode | inhibition, % at 4 µM | 140,000 compounds, 0.39% hits;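 note: cells stimulated with galanin 1-16 at roughly its EC80; 0% = agonist challenge control and 100% = basal control without agonist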
# S1P2 antag = S1P2 (human) receptor antagonism; O95136; cell-based S1P2 antagonist assay, inhibition at 5 uM; inhibition, % at 5 µM; 97,000 compounds, 0.21% hits; AID 736; in the data active = inhibition above about 45%;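 note: CRE beta-lactamase reporter cells expressing human S1P2 stimulated with S1P; 0% = agonist at EC80 alone and 100% = agonist plus reference antagonist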
# GALR2 agon conf = GALR2 (human) agonism confirmed. AID 864. activation, % at 5.6 µM. GALR2-expressing cells, agonist activation. 460 compounds, 10% hits. shares compounds with GALR2 ag; in the data active = activation above about 8.4%;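 note: 0% = buffer-only vehicle wells and 100% = full reference agonist response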
# BLA activ ctr = activates beta-lactamase reporter in GALR2 agonist counterscreen. CHO NFAT-bla reporter, beta-lactamase FRET activation. 460 compounds, 10% hits. AID 865. activation, % at 5.6 µM. shares compounds with GALR2 ag;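 active = activation above the screen-wide mean activation plus 3 SD, cut at about 8% in these data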;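 note: 0% = DMSO with PBS wells and 100% = thapsigargin positive control wells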
# GALR2 blk conf = confirmation of human galanin receptor 2 (GALR2) antagonists; AID 866; inhibition, % at 4 µM; GALR2-expressing cells, antagonist mode, inhibition; shares compounds with GALR2 blocker; 480 compounds, 60% hits;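 note: cells stimulated with galanin at about its EC80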
# BLA inh counter = inhibits beta-lactamase reporter in GALR2 antagonist counterscreen; shares compounds with GALR2 blocker; CHO NFAT-BLA reporter, beta-lactamase FRET, thapsigargin-stimulated; inhibition, % at 4.2 µM; 480 compounds, 36% hits;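 active = inhibition above the mean inhibition across tested compounds plus 3 SD, cut at about 27% in these data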;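 note: 0% = 500 nM thapsigargin stimulated wells and 100% = unstimulated BSA only wells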
# * marks the source's active call; other numbers are inactive results; · = not tested or not shown. The list is not random: actives were taken first. Their share in the collection is about 1.2%. Cut-off read from the data, not from the text of the source, unless noted: active = inhibition above about 27%; inactive = the rest.
SMILES,S1P2 ag,GALR2 ag,GALR2 blocker,S1P2 antag,GALR2 blk conf,BLA inh counter,others
COc1cc(N2CCCC2)c(OC)cc1/C=C(/C#N)c1ccc(F)cc1,-6,-4,6,32,·,·,
Cc1c(NC(=O)COC(=O)C(c2ccc(Cl)cc2)C(C)C)c(=O)n(-c2ccccc2)n1C (stereo not given),-5,-1,-14,-3,·,·,
Cc1sc2ncnc(NCCc3ccc(S(N)(=O)=O)cc3)c2c1C,-1,2,37*,63*,47*,8,
CCN(CC)c1ccc2c(C)c(-c3ccc(N)cc3)c(=O)oc2c1,·,4,15,·,·,·,
COc1cccc(C(=O)Nc2ccc(S(=O)(=O)NCc3ccco3)cc2)c1,·,0,29*,·,15,12,
CCC(C)(C)n1nnnc1C(c1ccc2ncccc2c1)N1CCN2CCCC2C1 (stereo not given),-5,-2,-11,-3,·,·,
CC1CN(C2CCN(S(=O)(=O)Cc3ccccc3)CC2)CC(C)O1 (stereo not given),-1,10,-9,18,·,·,GALR2 agon conf=-1;BLA activ ctr=-2
CCOC(=O)/C(=C\c1cccnc1)C(=O)c1cc(C(C)=O)c(Nc2ccccc2)s1,15,-3,54*,60*,79*,71*,
COc1ccc(-c2cnnn2-c2ccc(NC(=O)c3ccc(S(=O)(=O)N4CCCCC4)cc3)cc2)cc1OC,·,4,4,·,·,·,
Cc1ccc(C(=O)NC(=S)Nc2ccc(NC(=O)c3cccc(Cl)c3)cc2)cc1,·,10*,-2,·,·,·,GALR2 agon conf=5;BLA activ ctr=5
Cc1ccc(NC(=O)CN(C)C(=O)COc2c(Cl)cc(Cl)c3ccc(C)nc23)cc1,·,-1,2,·,·,·,
O=C(COc1ccccc1)Nc1sc2c(c1C(=O)NCc1cccnc1)CCCC2,-3,10,-8,16,·,·,GALR2 agon conf=4;BLA activ ctr=-2
CCN(CC)c1nc(-c2ccc(Cl)cc2)cc(C(F)(F)F)c1C#N,-2,0,11,-5,·,·,
Clc1cccc(Cl)c1/C=C/c1nc2ccccc2[nH]1,-4,-1,27*,-5,29*,12,
CCCCOCCCNc1ncnc2c1[nH]c1ccccc12,-1,-1,47*,29,31*,23,
COc1cc(NC(=O)COc2ccc(Cl)cc2)ccc1-c1cc2ccccc2oc1=O,·,-1,-6,·,·,·,
CCOC(=O)c1ccc(-c2ccc(/C=C(\C#N)C(=O)NCc3cccs3)o2)cc1,·,9.3*,0,·,·,·,GALR2 agon conf=9.4*;BLA activ ctr=8.7*
O=C(OCn1ncc(Br)c(Br)c1=O)c1ccc(F)cc1,-2,-5,79*,54*,92*,95*,
Cc1cccc(NC2=Nc3ccccc3N3C2=Nc2c(c(C)nn2-c2ccccc2)C3c2ccc(O)c(O)c2)c1 (stereo not given),-8,3,45*,80*,44*,68*,
Cc1cc(N2C(=O)C=CC2=O)c([N+](=O)[O-])cc1C,·,-2,45*,·,46*,71*,
CN(C)c1nc(-c2ccccc2)cc(C(F)(F)F)c1C#N,0,10,3,-5,·,·,GALR2 agon conf=4;BLA activ ctr=6
Nc1nn(-c2ccccc2)c(N)c1N=Nc1ccccc1,·,-1,28*,·,16,9,
COc1cc(CSc2nnnn2-c2ccc(C)cc2)cc(OC)c1OC,·,-1,43*,·,41*,14,
Cc1nc(NCc2ccco2)c2c(C)c(C)sc2n1,0,-3,6,2,·,·,
COc1ccc(Nc2nc(NCc3ccco3)nc(N/N=C/c3ccc(O)cc3)n2)cc1,·,0,5,·,·,·,
SMILES,S1P2 ag,GALR2 ag,GALR2 blocker,S1P2 antag,GALR2 blk conf,BLA inh counter,others
CC1(C)CC(=O)C=C(NC2=CC3OC(c4ccccc4)OCC3OC2=O)C1 (stereo not given),·,-1,69*,·,76*,65*,
CN(C)c1nc(Nc2ccc(Cl)cc2)nc(OCC#N)n1,-5,-2,35*,-8,30*,14,
CNC(=O)NC(=O)C(C)OC(=O)c1c2c(nc3ccccc13)/C(=C/c1cccs1)CC2 (stereo not given),·,6.6*,49*,·,41*,48*,
Cc1cc(C)n2cc(CSc3nnc(-c4ccccc4)o3)nc2n1,4,-2,-1,-23,·,·,
CN(C)c1ccc(/C=C/c2nc3ccccc3s2)cc1,1,20*,45*,58*,32*,41*,GALR2 agon conf=6;BLA activ ctr=9.6*
CC1=C/C(=N\OS(=O)(=O)c2ccccc2)C(C(C)C)=CC1=O,·,9.6*,47*,·,52*,29*,GALR2 agon conf=11*;BLA activ ctr=3
CC(C)NC(=S)N/N=C/c1ccc2c(c1)OCCO2,·,-1,10,·,·,·,
COC(=O)CCS(=O)(=O)c1nc(-c2ccccc2)cc(C(F)(F)F)n1,-2,11,8,-11,·,·,GALR2 agon conf=0;BLA activ ctr=2
O=C(CSc1nc2ccccc2s1)N1c2ccccc2Sc2ccc(Cl)cc21,-1,-2,1,0,·,·,
Cc1ccccc1Oc1cc(-n2ncc(Cl)c(Cl)c2=O)ncn1,·,-2,82*,·,97*,103*,
COc1ccc(/C=C/C(=O)Nc2sc3c(c2C(=O)NCc2cccnc2)CCCC3)cc1,-9,-1,5,6,·,·,
Brc1ccc(-c2ccc(/C=N/Nc3nc4ccccc4[nH]3)o2)cc1,·,23*,29*,·,19,13,GALR2 agon conf=9.5*;BLA activ ctr=17*
CC(C)NC(=S)NCc1cccnc1,·,0,4,·,·,·,
CC(C)NC(=O)[C@@H]1C[C@@]1(C)[C@@H](NC(=O)OCc1ccccc1)c1ccccc1,·,-1,4,·,·,·,
Cc1ccccc1CS(=O)(=O)c1nnc([C@H](Cc2ccccc2)NC(=O)OC(C)(C)C)o1,-5,3,28*,24,33*,56*,
Nc1c(C(=O)Nc2ccc(S(=O)(=O)N3CCCC3)cc2)sc2nc3ccc(OC(F)(F)F)cc3cc12,·,18*,6,·,·,·,GALR2 agon conf=7;BLA activ ctr=2
COc1ccc(NS(=O)(=O)c2cccc(Cl)c2)cc1S(=O)(=O)N1CCCCC1,·,0,1,·,·,·,
N#Cc1c(-c2ccccc2F)cc(C2CC2)nc1SCC(=O)c1cccs1,·,-1,28*,·,32*,32*,
C=CCN(c1ccc(C(=O)Nc2ccc(C)c(C)c2)cc1)S(C)(=O)=O,·,-1,14,·,·,·,
Cc1cc(C)nc(SCc2ccc(C(=O)N/N=C/c3cccc(O)c3O)cc2)n1,·,-1,28*,·,22,28*,
CCN(CC)S(=O)(=O)c1ccc(C(=O)N2CCCCC2)cc1,-4,-1,-7,6,·,·,
Cc1nnc(-n2ncc(C#N)c2N)c2nn(-c3ccccc3F)c(C)c12,0,-1,2,-26,·,·,
CCOC(=O)CC(=O)CSc1nc2c(c(C)c1C#N)CCC2,-6,-1,12,23,·,·,
COC(=O)c1c(C)[nH]c(C(=O)CSc2nnnn2-c2ccccc2)c1C,-6,99*,-5,2,·,·,GALR2 agon conf=0;BLA activ ctr=-2
COc1ccc(COc2cc(-c3cccc(OC)c3)nc3ccc(NC(=O)c4ccc(C)cc4)cc23)cc1,·,-2,13,·,·,·,
COCCN1C=C(C(=O)OC)C(c2ccccc2C(F)(F)F)C(C(=O)OC)=C1,11,18*,-2,-15,·,·,GALR2 agon conf=2;BLA activ ctr=6
Cn1c(-c2c(N)n(-c3ccccc3)c3nc4ccccc4nc23)nc2ccccc21,·,0,33*,·,35*,47*,
Nc1ccc(C(=O)OCC(=O)Nc2ccc([N+](=O)[O-])cc2C(F)(F)F)cc1,·,-1,14,·,·,·,
CCOC(=O)C1=C(Cc2ccc(OC)cc2)C(=O)c2ccccc2C1=O,-14,-3,32*,33,20,17,

# High-throughput results (PubChem BioAssay)
